28 molecules from PubChem BioAssay (EPA / NIEHS) can be followed below.

The structures appear in SMILES notation. Records with an inconclusive call do not appear. The source made the active and inactive calls. Rule for the calls: active = hit-call score of the fitted dose curve at least 0.9, where 1 is the maximum; inconclusive = response in the unintended direction; inactive = score below 0.9.

Sequence of sheep Cyclooxygenase-1 (Cox1), PTGS1 (gene 443551) (P05979 whole entry, looked up): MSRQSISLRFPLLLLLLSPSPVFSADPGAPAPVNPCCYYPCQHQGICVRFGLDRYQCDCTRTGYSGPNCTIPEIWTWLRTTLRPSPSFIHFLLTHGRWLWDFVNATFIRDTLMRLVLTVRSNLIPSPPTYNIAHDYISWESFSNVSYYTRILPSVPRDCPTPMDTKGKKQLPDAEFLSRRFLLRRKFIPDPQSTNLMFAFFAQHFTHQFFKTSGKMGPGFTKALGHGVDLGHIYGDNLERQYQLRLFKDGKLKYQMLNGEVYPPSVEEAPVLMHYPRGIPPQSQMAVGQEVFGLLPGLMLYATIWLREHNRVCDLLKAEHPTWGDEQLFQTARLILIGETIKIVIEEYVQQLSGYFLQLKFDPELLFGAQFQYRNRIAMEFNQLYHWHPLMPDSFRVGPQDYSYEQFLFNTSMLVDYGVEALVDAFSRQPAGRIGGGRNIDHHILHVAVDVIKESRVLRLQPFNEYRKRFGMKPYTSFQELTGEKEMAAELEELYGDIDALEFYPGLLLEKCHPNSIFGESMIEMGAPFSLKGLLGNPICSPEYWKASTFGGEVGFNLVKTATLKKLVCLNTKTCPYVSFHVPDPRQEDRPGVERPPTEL
Sequence of human Phosphoinositide 3-kinase alpha (PI3Ka), PIK3CA (gene 5290) (P42336 whole entry, looked up): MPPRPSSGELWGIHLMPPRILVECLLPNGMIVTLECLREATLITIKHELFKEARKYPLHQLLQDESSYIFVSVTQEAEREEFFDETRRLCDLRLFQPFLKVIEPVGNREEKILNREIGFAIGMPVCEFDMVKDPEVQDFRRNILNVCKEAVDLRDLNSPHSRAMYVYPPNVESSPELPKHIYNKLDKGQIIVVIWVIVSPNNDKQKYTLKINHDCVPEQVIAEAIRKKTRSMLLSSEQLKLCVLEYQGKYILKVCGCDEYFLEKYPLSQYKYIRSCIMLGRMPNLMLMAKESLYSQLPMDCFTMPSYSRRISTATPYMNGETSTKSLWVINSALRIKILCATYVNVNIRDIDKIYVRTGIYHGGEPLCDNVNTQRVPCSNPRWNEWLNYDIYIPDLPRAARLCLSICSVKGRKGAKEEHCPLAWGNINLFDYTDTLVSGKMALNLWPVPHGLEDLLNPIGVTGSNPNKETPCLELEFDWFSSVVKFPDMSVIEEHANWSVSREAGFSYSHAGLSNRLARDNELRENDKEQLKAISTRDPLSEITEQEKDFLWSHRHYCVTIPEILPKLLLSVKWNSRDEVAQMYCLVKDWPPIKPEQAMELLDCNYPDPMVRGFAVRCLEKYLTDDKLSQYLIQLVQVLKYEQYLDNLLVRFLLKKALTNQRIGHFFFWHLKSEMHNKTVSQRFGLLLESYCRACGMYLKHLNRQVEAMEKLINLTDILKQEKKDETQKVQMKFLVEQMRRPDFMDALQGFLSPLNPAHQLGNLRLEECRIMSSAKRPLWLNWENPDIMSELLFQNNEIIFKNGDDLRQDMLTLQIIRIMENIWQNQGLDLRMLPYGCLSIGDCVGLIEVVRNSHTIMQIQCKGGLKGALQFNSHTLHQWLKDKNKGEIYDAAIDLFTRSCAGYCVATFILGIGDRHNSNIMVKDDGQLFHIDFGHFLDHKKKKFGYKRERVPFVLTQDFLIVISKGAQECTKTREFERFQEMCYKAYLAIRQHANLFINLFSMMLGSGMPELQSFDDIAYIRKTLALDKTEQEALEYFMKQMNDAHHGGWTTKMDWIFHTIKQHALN

The target of the first experiment is human Matrix Metalloproteinase-9 (MMP9), MMP9 (gene 4318) (UniProt P14780). The experiment is described as follows: NVS_ENZ_hMMP9: NovaScreen (NVS) Enzymatic Assay for human Matrix Metalloproteinase-9 (MMP9) (AID 2283190).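 Note: cell-free recombinant MMP9 protease activity read by fluorescent substrate signal; active means inhibition seen as loss of fluorescence signal versus DMSO.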 The essentials: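 Screening concentration 25 uM, duplicate wells, then dose series for confirmation. Cell-free enzymatic reaction measured by fluorescence intensity 1 h post-dosing; decreased signal versus DMSO taken as activity.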
Sequence of human Matrix Metalloproteinase-9 (MMP9), MMP9 (gene 4318) (P14780 whole entry, looked up): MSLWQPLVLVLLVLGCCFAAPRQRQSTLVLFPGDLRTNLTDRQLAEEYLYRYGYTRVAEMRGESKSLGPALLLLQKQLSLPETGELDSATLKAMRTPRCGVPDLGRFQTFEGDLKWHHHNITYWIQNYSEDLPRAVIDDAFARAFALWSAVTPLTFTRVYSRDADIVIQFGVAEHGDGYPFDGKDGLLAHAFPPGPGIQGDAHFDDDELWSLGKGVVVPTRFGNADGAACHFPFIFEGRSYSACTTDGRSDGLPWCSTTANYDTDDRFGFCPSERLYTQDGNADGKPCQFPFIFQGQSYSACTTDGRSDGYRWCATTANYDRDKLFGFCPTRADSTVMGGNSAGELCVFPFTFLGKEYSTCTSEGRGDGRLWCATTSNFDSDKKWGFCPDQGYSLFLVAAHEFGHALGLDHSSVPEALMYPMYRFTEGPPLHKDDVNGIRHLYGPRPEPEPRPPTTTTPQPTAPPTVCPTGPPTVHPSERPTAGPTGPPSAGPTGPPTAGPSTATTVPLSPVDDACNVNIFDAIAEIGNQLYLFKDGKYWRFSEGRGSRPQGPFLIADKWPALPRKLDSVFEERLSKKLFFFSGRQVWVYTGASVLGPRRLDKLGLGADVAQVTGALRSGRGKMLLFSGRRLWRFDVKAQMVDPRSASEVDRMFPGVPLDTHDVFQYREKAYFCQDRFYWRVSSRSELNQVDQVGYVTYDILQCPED
One may read the AC50 as the concentration at which the activity in the assay is half-maximal. As for `CCCCCCOC(=O)CCCCC(=O)OCCCCCC`, the AC50 is 7.16 µM (active).

In the case of `CCC(C)(O)CCCC(C)C` (configuration not stated), the AC50 is 0.972 µM (active).

On to `CCCCCCCO`, for which the AC50 is 0.197 µM (active).

For the molecule `CC(C)C(=O)OCCOc1ccccc1`, the AC50 is 7.19 µM (active).

In the case of `CCCSSCCC`, the AC50 was 6.62 µM (active).

`CCCCC(C=O)CC` (configuration not stated): the concentration at half-maximal activity (AC50) was 5.82 µM (active).

For `Cc1ccc(S(=O)(=O)N=C=O)cc1`, the AC50 is 7.22 µM (active).

For the molecule `CC(C)c1cccc(C(C)C)c1N`, the AC50 is 6.9 µM (active).

For `CCCCOC(=O)CCC(C)=O`, the AC50 is 6.97 µM (active).

With `OCCCc1ccccc1`, the molecule was called inactive.

For the molecule `CC(C)(CO)COC(=O)C(C)(C)CO`, the AC50 was 9.37 µM (active).

On to `CCCCCCCC(=O)OCC(COC(=O)CCCCCCC)OC(=O)CCCCCCC`, for which the AC50 is 4.96 µM (active).

For another experiment, the target named is human Phosphodiesterase 10 (PDE10), PDE10A (gene 10846) (UniProt Q9Y233). The experiment is described as follows: NVS_ENZ_hPDE10: NovaScreen (NVS) Enzymatic Assay for human Phosphodiesterase 10 (PDE10) (AID 2283195). The essentials: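 Biochemical single-readout PDE10A assay, cell-free, extracted protein. Compounds first screened at 25 uM in duplicate, hits then titrated to 50 uM max. Activity measured after 1 h; loss-of-signal fitted against DMSO negative control.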
Sequence of human Phosphodiesterase 10 (PDE10), PDE10A (gene 10846) (Q9Y233 whole entry, looked up): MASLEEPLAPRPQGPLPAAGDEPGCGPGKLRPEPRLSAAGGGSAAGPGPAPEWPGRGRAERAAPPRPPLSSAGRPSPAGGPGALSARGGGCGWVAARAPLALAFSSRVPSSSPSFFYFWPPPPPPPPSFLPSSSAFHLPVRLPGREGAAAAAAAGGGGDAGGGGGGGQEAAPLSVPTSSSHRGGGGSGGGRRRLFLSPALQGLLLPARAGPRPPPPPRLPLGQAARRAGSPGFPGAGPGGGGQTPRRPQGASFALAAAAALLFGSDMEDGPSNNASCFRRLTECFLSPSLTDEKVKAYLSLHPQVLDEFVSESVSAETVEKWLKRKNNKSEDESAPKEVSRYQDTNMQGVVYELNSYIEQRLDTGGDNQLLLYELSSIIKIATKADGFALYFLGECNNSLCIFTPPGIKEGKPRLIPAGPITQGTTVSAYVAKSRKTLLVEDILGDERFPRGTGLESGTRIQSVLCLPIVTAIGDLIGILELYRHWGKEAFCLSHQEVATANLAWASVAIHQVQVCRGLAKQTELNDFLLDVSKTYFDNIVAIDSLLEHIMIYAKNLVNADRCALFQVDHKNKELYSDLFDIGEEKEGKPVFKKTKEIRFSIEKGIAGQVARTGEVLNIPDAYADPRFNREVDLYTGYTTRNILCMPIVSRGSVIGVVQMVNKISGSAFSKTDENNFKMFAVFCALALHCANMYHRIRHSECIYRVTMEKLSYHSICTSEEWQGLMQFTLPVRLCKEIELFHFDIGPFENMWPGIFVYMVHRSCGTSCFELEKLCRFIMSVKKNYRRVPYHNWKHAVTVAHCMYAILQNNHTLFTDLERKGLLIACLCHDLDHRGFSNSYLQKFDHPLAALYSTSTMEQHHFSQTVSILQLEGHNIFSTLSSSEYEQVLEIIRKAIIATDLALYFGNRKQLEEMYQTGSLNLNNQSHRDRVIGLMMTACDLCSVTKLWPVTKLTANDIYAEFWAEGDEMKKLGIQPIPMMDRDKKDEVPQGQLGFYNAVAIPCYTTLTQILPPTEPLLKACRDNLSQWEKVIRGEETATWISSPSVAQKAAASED
As to `CCC1(C)C(=O)N(Cl)C(=O)N1Cl` (configuration not stated), the AC50 was 20.7 µM (active).

`O=C1CCCCCCCCCCCN1`: the call was inactive.

Turning to `C=C(C)C1CC=C(C)C(OC(C)=O)C1` (configuration not stated), the molecule was classed as inactive.

Turning to `CCCCOCC(C)O` (configuration not stated), the result was inactive.

On to `O=C1CCCCCCCCCCC1`, for which the call was inactive.

As to `[Cl][Sc]([Cl])[Cl]`, the AC50 is 1.67 µM (active).

`C=CC(=O)O[C@H]1C[C@@H]2CC[C@@]1(C)C2(C)C`: the AC50 is 3.57 µM (active).

With `CCN(CC)c1cccc(C)c1`, the call was inactive.

For the molecule `Cn1cccc1`, the AC50 is 5.59 µM (active).

For `CCCSSCCC`, the outcome was inactive.

With `CC1(C)C(=O)N(CO)C(=O)N1CO`, the AC50 was 46.5 µM (active).

As to `CC(=O)OC1CCCCC1`, the molecule was called inactive.

The next experiment addresses human Phosphoinositide 3-kinase alpha (PI3Ka), PIK3CA (gene 5290) (UniProt P42336). The experiment is described as follows: NVS_ENZ_hPI3Ka: NovaScreen (NVS) Enzymatic Assay for human Phosphoinositide 3-kinase alpha (PI3Ka) (AID 2283196). The essentials:
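Duplicate single-point screen (25 uM), then singleton dose-response (max 50 uM) for compounds meeting the threshold. Cell-free kinase reaction, 1 h; fluorescent mobility-shift readout.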
As for `C=C(C)C1CC=C(C)C(OC(C)=O)C1` (configuration not stated), the AC50 was 25 µM (active).

With `O=C1CCCCCCCCCCC1`, the result was inactive.

In the case of `Oc1ccc(/C=C/c2cc(O)cc(O)c2)cc1`, the molecule was classed as inactive.

The target of another experiment is sheep Cyclooxygenase-1 (Cox1), PTGS1 (gene 443551) (UniProt P05979). The experiment is described as follows: NVS_ENZ_oCOX1: NovaScreen (NVS) Enzymatic Assay for sheep Cyclooxygenase-1 (Cox1) (AID 2283239).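 Note: actives reduce cyclooxygenase activity so potencies are for inhibitors.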 The method, boiled down:
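Absorbance read-out of cyclooxygenase activity in a cell-free preparation from sheep seminal vesicles, taken 0.66 hour after dosing. Initial testing was in duplicate at 25 uM, and confirmatory testing was run in concentration series.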
As for `NNS(=O)(=O)c1ccc(Oc2ccc(S(=O)(=O)NN)cc2)cc1`, the call was inactive.

Consider `Nc1nc(N)nc(-c2ccccc2)n1`, for which the result was inactive.

Consider `Oc1ccc(/C=C/c2cc(O)cc(O)c2)cc1`, for which the AC50 was 7.5 µM (active).

Take `CCCCCCCCCCCC(C)=O`: the AC50 was 31.9 µM (active).

In the case of `Nc1cccc(N)n1`, the call was inactive.
